Only some compounds are listed: those with a hit (about 7.4% of all), similar ones and a draw of the others.
SMN2 splice up = qHTS Assay for Enhancers of SMN2 Splice Variant Expression. HEK293 SMN2-luciferase splicing reporter, luminescence, 30-36 h. Potency, µM (series often up to 46.1 µM), for inactives: at the top dose activity change, positive = activation, most hits filed as activators. actives 2.8% (n = 210,000); also: % of control where 0% means no effect; nearly all actives have a fitted effect of over 55% in size
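qHTS luciferase splicing reporter: luminescence rises when SMN2 exon 7 is included in transfected HEK293 cells. Compound exposure lasted 30-36 h at 37C, with 4.5 mM final sodium butyrate as control, followed by a ONE-Glo read.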
Rab9 promoter act = qHTS Assay for Rab9 Promoter Activators. Huh7 Rab9 promoter-luciferase reporter, luminescence, 24 h. Potency, µM (highest dose often 9.22 µM), without a hit: top-dose activation, negative = inhibition, usual class: activators. actives 2.8% (n = 320,000). AID 485297, 2010; also: % of control where 0% means no effect; nearly all actives have a fitted effect of over 60% in size
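Measured in stably transfected Huh7 cells bearing a Rab9 promoter–luciferase construct: 24 h compound treatment at 37 °C, followed by luminescence detection.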
NPC1 prom act = qHTS Assay for NPC1 Promoter Activators. AID 485313, 2010. Huh7 NPC1 promoter luciferase reporter, 24 h. Potency, µM (highest dose often 9.22 µM), for inactives: at the highest dose activation, most hits filed as activators. actives 2.4% (n = 320,000); also: % of control where 0% means no effect; nearly all actives have a fitted effect of over 60% in size
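Stably transfected Huh7 (NPC1 promoter→luciferase), 1500 cells/well in Opti-MEM + 10% FBS, 2 h settle, then compound 24 h at 37 °C. Luminescence after 10 min with Amplite reagent.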
ELG1 genotox = qHTS screen for small molecules that induce genotoxicity in human embryonic kidney (HEK293T) cells expressing luciferase-tagged ELG1. HEK293T ELG1-luciferase reporter, luminescence, 16 h. Potency, µM (doses to about 46 µM), inactives show at the top dose activity change, positive = activation, most hits filed as activators. actives 1.3% (n = 330,000). AID 504466, 2011; also: % of control where 0% means no effect; nearly all actives have a fitted effect of over 60% in size
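ELG1-luciferase HEK293T cells, 2,000/well; compound pinned in; 16 hr, 37 °C, 5% CO2; ONE-Glo, 30 min RT; luminescence on CCD imager.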
FLuc modulator = qHTS profiling assay for firefly luciferase inhibitor/activator using purifed enzyme and Km concentrations of substrates (counterscreen for miR-21 project). Luciferin 4-monooxygenase (Photinus pyralis), P08659. purified FLuc, Km substrates, luminescence inhibition. Potency, µM (titrated, usually from 57.5 µM), inactives show at the highest dose activity change, negative = inhibition, actives largely listed as inhibitors. actives 6.9% (n = 360,000);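 also: plate controls were vehicle for no effect and reference inhibitor for full effect; nearly all actives have a fitted effect of over 55% in size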
Target sequence (P08659 whole entry, looked up): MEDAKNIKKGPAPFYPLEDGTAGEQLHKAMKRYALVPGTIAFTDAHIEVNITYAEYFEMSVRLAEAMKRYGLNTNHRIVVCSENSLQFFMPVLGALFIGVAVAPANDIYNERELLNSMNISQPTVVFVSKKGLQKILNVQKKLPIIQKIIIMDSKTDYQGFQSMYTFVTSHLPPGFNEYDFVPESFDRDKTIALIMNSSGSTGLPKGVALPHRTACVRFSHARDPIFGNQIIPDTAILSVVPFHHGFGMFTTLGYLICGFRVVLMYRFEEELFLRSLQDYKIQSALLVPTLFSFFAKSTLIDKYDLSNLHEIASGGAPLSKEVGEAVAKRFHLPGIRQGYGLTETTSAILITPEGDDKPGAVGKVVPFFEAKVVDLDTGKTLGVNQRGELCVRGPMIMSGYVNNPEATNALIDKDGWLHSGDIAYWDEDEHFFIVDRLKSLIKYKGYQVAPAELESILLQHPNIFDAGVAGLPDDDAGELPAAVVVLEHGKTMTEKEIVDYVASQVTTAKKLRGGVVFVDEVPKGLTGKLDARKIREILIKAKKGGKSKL
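Purified P. pyralis luciferase, 10 nM final, with Km-level 10 uM D-luciferin and 10 uM ATP in 50 mM Tris acetate pH 7.5, 10 mM Mg acetate, 0.01% Tween-20, 0.05% BSA; 6-point qHTS titration about 60 µM downward; luminescence read.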
Starred values were filed as active, the others as inactive; [ ] = remark or other dose. Calls follow the shape of the dose curve; as a rule, active = well fitted curve in the direction sought with a large enough effect; inconclusive = small, poorly fitted or top-dose-only effect, or another doubt; inactive = no such curve, though single readings can be large; an effect the other way counts as inactive or inconclusive. Potency is read from the fitted curve at half-maximal effect.

`COc1ccc(-c2cccc(C(=O)Nc3cccc(C(=O)O)c3)c2)cc1` gave SMN2 splice up 14µM*, Rab9 promoter act 3.2µM*, NPC1 prom act 3.2µM*, ELG1 genotox inconclusive and FLuc modulator 12µM*.
Screening CC(C)Cc1cc(C(=O)Nc2cccnc2)no1 returned SMN2 splice up -4%, Rab9 promoter act inconclusive, NPC1 prom act 0%, ELG1 genotox 10µM* and FLuc modulator 5.4µM*.
CC(=O)NCCC1CCCCN1C(=O)c1cc(COc2cc(C)ccc2C)on1 (configuration not stated) was read as Rab9 promoter act 2.2µM*, NPC1 prom act 3.5µM*, ELG1 genotox 16µM* and FLuc modulator 17µM*.
For COc1cc2ccccc2cc1C(=O)NC1CCCCC1 the results were Rab9 promoter act inconclusive, NPC1 prom act 27%, ELG1 genotox 13% and FLuc modulator 12µM*.
`COc1cccc(Cn2cc(C)cc(NC(=O)NCc3ccccc3)c2=O)c1` gave Rab9 promoter act 18%, NPC1 prom act 15%, ELG1 genotox 4% and FLuc modulator 2.1µM*.
Screening O=C(O)C1CC(C2CCCCN2)CN2CCCCC12 (configuration not stated) returned SMN2 splice up 8%.
COc1ccc(C(=O)Oc2ccc(C(C)=O)cc2)c(OC)c1 was read as SMN2 splice up 7%, Rab9 promoter act 3%, NPC1 prom act -1%, ELG1 genotox 9% and FLuc modulator 12µM*.
For CCc1ccccc1OCC(=O)Nc1ccc(S(N)(=O)=O)cc1 the results were SMN2 splice up 35µM*, Rab9 promoter act -3%, NPC1 prom act 1%, ELG1 genotox -1% and FLuc modulator 3%.
Screening C/C=C/C(=O)OCC(=O)Nc1nc2ccc(C)cc2s1 returned SMN2 splice up 17%, Rab9 promoter act inconclusive, NPC1 prom act 24%, ELG1 genotox inconclusive and FLuc modulator 21µM*.
Screening COc1ccc(-c2nc(-c3ccncc3)no2)cc1OC returned SMN2 splice up inconclusive, Rab9 promoter act 26%, NPC1 prom act inconclusive, ELG1 genotox 16µM* and FLuc modulator 9.5µM*.
Screening Nc1cnn([C@@H]2O[C@H](CO)[C@@H](O)[C@H]2O)c(=O)n1 returned SMN2 splice up 22µM*.
For C=CCn1cc(/C=N/NC(=O)COc2cccc3cccnc23)c2ccccc21 the results were SMN2 splice up 12%, Rab9 promoter act 1%, NPC1 prom act 0%, ELG1 genotox 2% and FLuc modulator inconclusive.
Screening CSc1nn(Cc2cccc(Cl)c2)c(N(C(C)=O)C(C)=O)c1S(=O)(=O)c1ccccc1 returned SMN2 splice up -7% and FLuc modulator -2%.
`Cc1cc(C)c(NC(=O)Cn2nc3c(cc2=O)CCCC3)c(C)c1` gave FLuc modulator -1%.
For COc1ccc2[nH]cc(CCNc3nc(-c4ccc(C(=O)N(C)C)cc4)nc4ccccc34)c2c1 the results were SMN2 splice up 11µM*.
For O=C1CN(C(=O)c2ccc(S(=O)(=O)N3CCCCC3)cc2)C(c2ccc(F)cc2)c2cc(F)ccc2N1 (configuration not stated) the results were SMN2 splice up 5% and FLuc modulator 3%.
Screening COc1cc(-c2nc3n(n2)C(c2ccc(F)cc2)C(C(N)=O)=C(C)N3)cc(OC)c1OC (configuration not stated) returned SMN2 splice up 18% and FLuc modulator 5%.
`COc1ccc(C)cc1NC(=O)c1cc(S(=O)(=O)N2CCc3ccccc3C2)ccc1F` gave FLuc modulator 1%.
COc1cc(NC(=O)Cn2c(=O)n(CC(=O)NCCc3ccc(OC)c(OC)c3)c(=O)c3sccc32)cc(OC)c1 was read as SMN2 splice up -6% and FLuc modulator 6%.
Screening COC(=O)[C@@]1(Cc2ccccc2)[C@H]2c3cc(C(=O)N4CCCC4)n(Cc4cccc5ccccc45)c3C[C@H]2CN1C(=O)c1ccccc1 returned SMN2 splice up -30%.
